The record followed here is ChEMBL document CHEMBL4513216, “Probing the Open Global Health Chemical Diversity Library for Multistage-Active Starting Points for Next-Generation Antimalarials” (ACS Infect Dis, 2020).

Structures are written as SMILES. Screen size: about 69,000 compounds; about 8,600 (12%) showed an effect of 50% or more. Many of the other results were omitted from the sample, so strong results are more common in it than they were.

For this assay, the system named is Plasmodium berghei. Kind of assay: Screen against P. berghei liver stage (PbLuc), transformed with Luciferase, at 10uM. In kind it is functional, HepG2. Conditions: tested at 10 uM.
`COCCNCc1cc2ccc(C)c(C)c2[nH]c1=O`: the INHIBITION was 1.475%.

Consider `O=C(NC1CC1)N1CCc2ccc(=O)n(CC3CC3)c2CC1`, for which the INHIBITION worked out at -55.2%.

In the case of `Cn1nccc1C(=O)N1CCOC(Cc2cccnc2)C1` (centres undefined), the INHIBITION was 39.2%.

Consider `Cc1csc(C2(NC(=O)NCCN3CCOCC3)CCC2)n1`, for which the INHIBITION stood at 47.4%.

For `CCc1nc(C2CCCN2C(=O)c2ccc3c(c2)nnn3C)no1` (centres undefined), the INHIBITION was 62.6%.

Turning to `COCC(=O)N1CCC(c2nc3ccc(N4CCCC4)cn3n2)CC1`, the INHIBITION was determined as -18.2%.

As to `CN(C)C(=O)[C@H]1CC[C@@H]2[C@@H](CCN2C(=O)N(C)C)O1`, the INHIBITION worked out at 14.2%.

Take `CC(C)SCc1cccc(NC2CCN(C)C2=O)c1` (centres undefined): the INHIBITION is on record as -13.9%.

On to `CS(=O)(=O)CCC(=O)Nc1cc(Cl)c(Cl)cn1`, for which the INHIBITION is given as 35.2%.

In the case of `COc1ccc(-c2nnc(CN3CCCC3Cn3cncn3)o2)cc1` (centres undefined), the INHIBITION was 45.1%.

For `CN(C)CCOCC1CN(C(=O)c2ccnnc2)Cc2ccnn2C1` (centres undefined), the INHIBITION is given as 39.8%.

For `CCn1cc2[nH]c(OC)c(CNC(=O)C3CCS(=O)(=O)CC3)cc-2c1=O`, the INHIBITION is reported as -21.8%.

As for `O=C(Nc1ccccc1)C1=CC2(CCNCC2)c2ccccc21`, the INHIBITION came out at 48.2%.

In the case of `O=C1CCc2cc(S(=O)(=O)NC(=O)c3ccc4c(c3)CCO4)ccc2N1`, the INHIBITION came to 44.7%.

Consider `Cc1cc(N2CCc3cnc(C)nc3C2)n2nc(C(F)(F)F)nc2n1`, for which the INHIBITION is recorded as 10.6%.

In the case of `Cc1cc(NCc2csc(-c3ccsc3)n2)no1`, the INHIBITION was -92.1%.

As for `O=C(c1ccncc1)N1CCCn2c(CN3CCCCC3)nnc2C1`, the INHIBITION was found to be 31.8%.

On to `CCn1nc(CNC(C)(C)CO)c(-c2ccccc2)n1`, for which the INHIBITION is 20.9%.

Regarding `Cc1cc(NCCc2nnc(N)s2)nc(-c2ccccc2)n1`, the INHIBITION is recorded as -13.3%.

As for `C=c1ccoc1=C1NN=C(CNCCn2cccn2)O1`, the INHIBITION is given as 34.1%.

On to `CN(Cc1cnn(C)c1)C(=O)c1ccc(=O)n(Cc2ccccc2)n1`, for which the INHIBITION is 0.164%.

For `Cn1ccc(CN2CCC3(CC2)CC(Nc2cnccn2)CO3)n1` (centres undefined), the INHIBITION turned out to be 46.7%.

Turning to `Cc1cc(CNC(=O)CCCN2CCCCC2)n(C)n1`, the INHIBITION turned out to be 73.6%.

For `CC(C)n1[nH]c(=O)c2c1NC(=O)CC2c1cccc(Br)c1` (centres undefined), the INHIBITION stood at -6.61%.

With `CC(C)n1ccnc1C1CCCN(c2ccnc3ccccc23)C1` (centres undefined), the INHIBITION worked out at 71.3%.

On to `Cc1ccc2c(c1C)OCC2NCc1ccc(C#N)cc1` (centres undefined), for which the INHIBITION worked out at 40.9%.

As to `CCc1nn(C)c2[nH]nc(NC(=O)c3cccnc3OCC(C)C)c12`, the INHIBITION is 47.4%.

`Cn1ccnc1N1CCN(C(=O)Cc2ccc(Cl)cc2)CC1`: the INHIBITION is recorded as -17.2%.

On to `COc1ccc(CN2CCN(C(C)c3nc(C4CC4)no3)CC2)cc1` (centres undefined), for which the INHIBITION is 40.3%.

Take `CCc1ncc(C(=O)N2CC(N3CCCCC3)C2)cn1`: the INHIBITION amounted to 13.9%.

Turning to `CCc1nnc2n1CCN(C(=O)c1nc(-c3ccco3)sc1C)C2`, the INHIBITION was 21.5%.

For the compound `Cc1cccc(S(=O)(=O)N2C[C@@H]3C[C@H](C(=O)N(C)C)[C@H](C2)O3)c1`, the INHIBITION is 42.3%.

For `CC(C)(C)c1n[nH]cc1CN1CCc2nc3ccsc3c(=O)n2CC1`, the INHIBITION is recorded as 50.6%.

As to `CC(C)(C)c1n[nH]c(C2CN(C(=O)c3csnn3)CCO2)n1` (centres undefined), the INHIBITION came out at 11.1%.

As to `Cc1ccc(C(=O)N2Cc3c(CN4CCCCC4)nn(C)c3C2)cc1F`, the INHIBITION is -31%.

Consider `CN(C)CC1(O)CCN(C(=O)Cc2ccc3ccccc3c2)C1` (centres undefined), for which the INHIBITION is on record as -37.7%.

`Cn1cc(C2=NOC(C(=O)NC3(c4ccccc4F)CCCC3)C2)cn1` (centres undefined): the INHIBITION was 45.6%.

On to `CSc1ccccc1CN1C[C@@H]2CC[C@H]1CN(Cc1[nH]cnc1C)C2`, for which the INHIBITION amounted to 60.3%.

As for `Cc1ccc(CN2CCn3cc(CNC(=O)c4cnn(C)c4)nc3C2)s1`, the INHIBITION is reported as 16.8%.

Regarding `OCC1CCCN1c1cc(NCCc2ccsc2)ncn1` (centres undefined), the INHIBITION is listed as 66.3%.

For `CN(C)C(=O)N[C@@H]1CN(Cc2ccc3c(c2)OCO3)[C@@H]2CCCO[C@@H]21`, the INHIBITION is -15.5%.

In the case of `CNC(=O)c1ccc(N(C)C2CCC2)nn1`, the INHIBITION came to -107%.

Turning to `CN(C)C1CCC2(CCN(Cc3cccnc3)CC2)c2ccccc21` (centres undefined), the INHIBITION is recorded as 50.4%.

For `Cc1c(Cl)cccc1NC(=O)CN(Cc1cccnc1)C(C)C`, the INHIBITION is 73.2%.

`CNS(=O)(=O)c1ccc(CCC(=O)NCc2cccc(OC)c2)cc1`: the INHIBITION was -74.6%.

Turning to `COc1cccc2c1OCC(Cc1ccc(N)nc1C)C2` (centres undefined), the INHIBITION came out at 6.83%.

Turning to `Cc1cc(N2CCN(C(=O)Cc3c(C)nc(C)[nH]c3=O)CC2)cc(C)n1`, the INHIBITION amounted to 14.9%.

On to `Cc1noc2ncc(C(=O)N3CCCC(n4cccn4)C3)cc12` (centres undefined), for which the INHIBITION was 27.8%.

Take `CCSC1(CNc2ncc(Br)cn2)CCOCC1`: the INHIBITION is 66.4%.

With `COC1CCCN(Cc2cc(O)c3cc(C)cc(C)c3n2)C1` (centres undefined), the INHIBITION stood at 61.2%.

As to `NCC(=O)N1CCCC(O)(CN2CCN(c3ccccc3)CC2)CC1` (centres undefined), the INHIBITION worked out at 2.55%.

Regarding `CN1N=C(C(=O)N2CCCC(CCc3c(F)cccc3F)C2)CCC1=O` (centres undefined), the INHIBITION was determined as 0.139%.

As to `Cc1c(C)n2c(SCC(=O)N3CCC(C)CC3)nnc2[nH]c1=O`, the INHIBITION is on record as -5.1%.

With `CC(=O)NCC(=O)N1CCC2(CC1)NC(=O)CC2c1cccnc1` (centres undefined), the INHIBITION is reported as 34.6%.
